Molecules are shown by their SMILES. The campaign covered roughly 310,000 compounds. About 14,000 (4.5%) showed an effect of 50% or more. The effect is printed as a negative number. The full list was thinned out, with strong results kept by preference.
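Also: peak tail current of the secondary pulse compared with the same well before compound.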

In this assay the target is human ether-à-go-go-related gene (hERG) potassium channel (human, UniProt Q12809). Kind of assay: primary screen, population patch clamp on CHO cells stably expressing hERG; higher = less effect of the substance.
Chain of human ether-à-go-go-related gene (hERG) potassium channel (Q12809 whole entry, looked up): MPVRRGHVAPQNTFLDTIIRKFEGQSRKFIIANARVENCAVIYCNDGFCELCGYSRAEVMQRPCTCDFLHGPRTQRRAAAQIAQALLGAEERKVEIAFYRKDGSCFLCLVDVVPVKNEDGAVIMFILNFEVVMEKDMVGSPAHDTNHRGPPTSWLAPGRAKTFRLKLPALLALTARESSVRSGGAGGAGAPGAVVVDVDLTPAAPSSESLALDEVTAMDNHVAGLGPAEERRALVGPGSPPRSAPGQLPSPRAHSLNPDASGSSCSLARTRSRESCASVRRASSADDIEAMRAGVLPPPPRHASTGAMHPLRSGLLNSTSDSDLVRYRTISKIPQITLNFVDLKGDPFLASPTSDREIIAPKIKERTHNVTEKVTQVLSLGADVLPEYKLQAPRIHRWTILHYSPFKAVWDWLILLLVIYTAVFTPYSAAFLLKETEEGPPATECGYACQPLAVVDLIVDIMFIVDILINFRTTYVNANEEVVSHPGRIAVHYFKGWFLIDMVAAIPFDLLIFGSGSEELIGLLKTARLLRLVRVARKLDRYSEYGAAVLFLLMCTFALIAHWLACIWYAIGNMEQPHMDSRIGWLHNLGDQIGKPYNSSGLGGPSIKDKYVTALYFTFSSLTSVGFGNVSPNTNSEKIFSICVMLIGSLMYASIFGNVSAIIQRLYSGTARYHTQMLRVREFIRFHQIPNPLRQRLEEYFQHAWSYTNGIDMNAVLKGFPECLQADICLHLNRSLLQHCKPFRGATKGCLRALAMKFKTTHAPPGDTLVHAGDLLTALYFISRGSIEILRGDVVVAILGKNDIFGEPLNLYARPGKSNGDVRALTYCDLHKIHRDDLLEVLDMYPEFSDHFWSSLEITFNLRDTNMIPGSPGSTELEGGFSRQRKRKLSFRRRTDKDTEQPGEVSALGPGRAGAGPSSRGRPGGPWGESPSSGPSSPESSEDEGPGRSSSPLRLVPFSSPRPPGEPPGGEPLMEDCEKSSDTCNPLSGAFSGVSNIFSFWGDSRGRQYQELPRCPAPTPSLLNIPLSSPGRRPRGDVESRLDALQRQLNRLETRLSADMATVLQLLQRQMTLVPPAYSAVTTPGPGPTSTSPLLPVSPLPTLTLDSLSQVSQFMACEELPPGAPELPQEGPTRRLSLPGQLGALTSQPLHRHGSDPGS
With `COc1ccc(CN2CCN(Cc3ccc(C)cc3)C(CCO)C2)cc1OC` (stereo not drawn), the “hERG current change (%, negative = inhibition) at 10uM” value was -54.3%. Then `COc1cc(CNCc2ccccn2)ccc1OCc1ccccc1Cl.Cl`, with -58.3%; and `Cc1cc(OCC(=O)N2C[C@H]3C[C@@H](C2)c2cccc(=O)n2C3)c2c(C)cc(=O)oc2c1`, with 10.3%. The value for `O=C(NCc1ccon1)C1CCC(=O)N(CCc2ccc(Cl)cc2)C1` (stereo not drawn) was -37.2%; that for `Br.COc1ccc(/C=N/N(C)C2=NCCN2)c(OC)c1OC` was 5.63%; that for `Cn1ccnc1SCC(=O)Nc1nc2c(F)c(F)c(F)cc2s1` was 11.3%. The value for `Cc1oc(-c2cccc(Cl)c2)nc1CN1CCC(C(=O)NCC2CCCO2)CC1` (stereo not drawn) was -57.1%. On to `O=C(C1CCCO1)N1CCN(C(=S)Nc2ccc(Cl)c(Cl)c2)CC1` (stereo not drawn), for which the “hERG current change (%, negative = inhibition) at 10uM” value was -30.2%. The value for `CCOC(=O)c1sc(NC(=S)NC(=O)C23CC4CC(CC(C4)C2)C3)cc1C` was 20.2%; that for `CCCCn1nnc(NC(=O)c2ccc([N+](=O)[O-])cc2Cl)n1` was -31.1%; that for `CCOc1ccccc1N1CCN(C(=S)Nc2ccc(S(=O)(=O)Nc3ncccn3)cc2)CC1` was -3.73%. As for `NS(=O)(=O)c1cc(C(=O)O)c(NCc2ccco2)cc1Cl`, the “hERG current change (%, negative = inhibition) at 10uM” value is on record as 14.7%. For the compound `CCC(=O)c1ccc(OCC(O)CN2CCN(S(=O)(=O)N3CCCCC3)CC2)cc1` (stereo not drawn), the “hERG current change (%, negative = inhibition) at 10uM” value is recorded as -55.1%.

`CCC(OC(=O)c1nsc(Cl)c1Cl)C(=O)NCCc1ccccc1` (stereo not drawn): the “hERG current change (%, negative = inhibition) at 10uM” value is recorded as 16%. Then `CC1CCN(CCCCOc2ccc([N+](=O)[O-])cc2)CC1`, with -74.7%. Then `Cc1ccc(NC(=O)CSc2nnc(CNC(=O)c3ccccc3F)o2)cc1`, with 2.03%; and `NC(=O)C1CCN(CC(=O)Nc2ccccc2C(=O)NC2CC2)CC1`, with 1.42%. Consider `COc1ccc(S(=O)(=O)NCCOc2ccccc2)cc1F`, for which the “hERG current change (%, negative = inhibition) at 10uM” value turned out to be 8.52%. In the case of `Cc1ccccc1C(=O)Nc1ccc(Cl)cn1`, the “hERG current change (%, negative = inhibition) at 10uM” value is recorded as 6%. Then `CC(=O)c1cccc(N(C(=O)CNC(=O)c2ccco2)C(C(=O)NC2CCCC2)c2ccc(C)o2)c1` (stereo not drawn), with 6.93%; and `CC(C)(O)C#Cc1ccc(C(=O)Nc2ccc3c(c2)OCO3)s1`, with 22.7%; and `Cc1noc(C)c1CCC(=O)N1CCCC(N2CCN(c3ccc(F)cc3)CC2)C1` (stereo not drawn), with -53.4%. Regarding `Cc1ccccc1NC(=O)CN1C(=O)CSc2ccccc21`, the “hERG current change (%, negative = inhibition) at 10uM” value was 17.3%.

`COc1ccc(-c2nn(-c3ccccc3)cc2CNCCN2CCOC2=O)c(F)c1`: the “hERG current change (%, negative = inhibition) at 10uM” value is -11.9%. Regarding `CCOC(=O)Cc1csc(NC(=O)Cc2ccccc2)n1`, the “hERG current change (%, negative = inhibition) at 10uM” value is recorded as 1.37%. In the case of `COc1cccc(C(=O)C2CCCN(Cc3cccn3-c3ccccn3)C2)c1` (stereo not drawn), the “hERG current change (%, negative = inhibition) at 10uM” value is given as -76.5%. As to `O=c1c(/C=N/O)c(Nc2ccccc2)nc2ccccn12`, the “hERG current change (%, negative = inhibition) at 10uM” value is -13.5%. The value for `COC(=O)c1ccc(CSc2ccc3nnc(-c4cccc(F)c4)n3n2)o1` was -62%; that for `CCc1nnc(NC(=O)CSc2ncc(-c3ccccc3)n2CC)s1` was -17.9%. Then `CCOc1cc(N2CCOCC2)c(OCC)cc1NC(=O)C(C)(C)C`, with 17.4%; and `CCOC(=O)c1[nH]c(C)c(C(=O)OCC(=O)N2c3ccccc3CC2C)c1C` (stereo not drawn), with -0.0968%; and `Cc1ccc(CN2CCN(Cc3ccccc3-c3ccco3)CC2CCO)o1` (stereo not drawn), with -22.3%. Then `O=C(COc1ccc(Cl)cc1)N1CCN(c2ccc([N+](=O)[O-])c(N3CCCCC3)c2)CC1`, with 2.92%; and `CCOc1cc(C)c(C(C)C)cc1S(=O)(=O)n1ccc(C)n1`, with -29.4%.

For the compound `CCC(C)NC(=O)C1c2ccccc2C(=O)N1Cc1cc(OC)ccc1OC` (stereo not drawn), the “hERG current change (%, negative = inhibition) at 10uM” value was 9.25%. Take `c1ccc(CCn2nnnc2C(c2cccnc2)N2CCN(c3ccccc3)CC2)cc1` (stereo not drawn): the “hERG current change (%, negative = inhibition) at 10uM” value was -47.6%. For the compound `Cc1ccc(C2CC(c3cccs3)=NN2C(=O)CSc2nc(=O)n3cc(C)ccc3n2)cc1` (stereo not drawn), the “hERG current change (%, negative = inhibition) at 10uM” value is reported as -66.6%. The value for `CC(CCc1ccccc1)NCc1ccc(Cl)cc1Cl.O=C(O)C(=O)O` (stereo not drawn) was -31.5%; that for `CCCn1nnc(NC(=O)c2ccc(-c3cccc(Cl)c3)o2)n1` was -55.3%. With `COc1ccc(S(=O)(=O)N2CCCCCC2)cc1C(=O)N(C)Cc1c(F)cccc1Cl`, the “hERG current change (%, negative = inhibition) at 10uM” value is listed as -49.8%. In the case of `COc1ccccc1C(=O)NC(C)c1cccc2ccccc12` (stereo not drawn), the “hERG current change (%, negative = inhibition) at 10uM” value stood at 8.02%.

Turning to `C=CCn1c(SCCCc2ccccc2)nc2c1c(=O)[nH]c(=O)n2C`, the “hERG current change (%, negative = inhibition) at 10uM” value is -26.1%.

The record behind these values is PMC4336329 (PLoS ONE, 2015).
